Bioassay records (PubChem BioAssay)
This is a sample that favours compounds with a hit; in the whole collection about 2.1% have one here.
PD-1 reverse act – activators reversing PD-1 mediated T-cell inhibition; primary human CD4 T cells, PD-L1 beads, CellTiter-Glo 96 h; activation, % (no concentration beside the values); 29,000 tested, under 10 active; AID 2316; call rule not given here
ROS inducer – raises reactive oxygen species in U2OS cancer cells | U2OS ROS induction, H2DCF-DA fluorescence | ROS induction (% of piperlongumine), % at 10 µM | actives 2% (n = 46,000) | AID 624156; in the data active = ROS induction above about 79%, passing the limit was not always enough; inconclusive = no clear call, values can overlap the other calls
YB-1 expr inh – YB-1 expression inhibition; delta delta Cp (YB-1 minus CDIP) (concentration not given with the values); AID 434959; U2OS, qRT-PCR YB-1 vs CDIP delta delta Cp, 16 h; stronger effect = higher value; zero = DMSO, each unit about twofold; actives 0.37% (n = 30,000);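 active = delta delta Cp rounded down to an integer at or above 3, about 3 SD of DMSO wells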;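 note: higher means less YB-1 transcript or more CDIP transcript relative to DMSO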
A number is an active result; 0 = inactive; ? = inconclusive; - = not tested or not shown.

SMILES | PD-1 reverse act | ROS inducer | YB-1 expr inh
CCOC(=O)C1=C(c2ccc(OC)cc2)NC(=O)NC1c1ccc(OC)cc1 (stereo not drawn) | - | 0 | -
COc1ccc(-c2cc(C(F)F)n3ncc(C(=O)Nc4cccc(NC(C)=O)c4)c3n2)cc1 | 0 | 155.1 | -
CC1(C)CC(=O)C=C(Sc2nc3cc(Cl)ccc3s2)C1 | 0 | 0 | 0
CC1(C)CC(=O)C(C(NC(=O)c2ccccc2)(C(F)(F)F)C(F)(F)F)C(=O)C1 | - | 0 | -
CC(C)c1cc2c(cc1O)[C@@]1(C(=O)O)CCCC(C)(C)C1CC2 (stereo partly drawn) | 0 | 0 | -
NC(=O)[C@H]1[C@@H]2C(=O)O[C@@H](c3ccccc3)[C@@H](c3ccccc3)N2[C@@H](c2ccc(OCCO)cc2)[C@]12C(=O)Nc1ccc(C#CC3=CCCCC3)cc12 | - | 0 | 0
CC1CCCCN1S(=O)(=O)c1ccc(C(=O)Nc2cccc(-c3nc4ccccc4[nH]3)c2)cc1 (stereo not drawn) | - | 203.9 | -
C[C@H]1CN([C@@H](C)CO)C(=O)c2cccc(NC(=O)c3ccc(-c4nccs4)cc3)c2O[C@H]1CN(C)Cc1ccc(C(F)(F)F)cc1 | - | 109 | 0
C[C@@H]1CCCCO[C@@H](CN(C)C(=O)Nc2cccc3ccccc23)[C@@H](C)CN([C@H](C)CO)C(=O)c2cc(NC(=O)c3ccccc3)ccc2O1 | - | ? | 0
C[C@@H]1CCCCO[C@H](CN(C)Cc2ccc(C(F)(F)F)cc2)[C@@H](C)CN([C@H](C)CO)C(=O)c2cc(NC(=O)C3CCCCC3)ccc2O1 | 0 | 87 | 0
Cc1ccc2c(Sc3ccc(Cl)cc3)c(C(=O)NC(C)c3ccc4c(c3)OCCO4)[nH]c2c1 (stereo not drawn) | - | 0 | -
Cc1ccc(S(=O)(=O)N(C)C[C@@H]2Oc3ccc(NS(=O)(=O)c4cccs4)cc3CC(=O)N([C@H](C)CO)C[C@H]2C)cc1 | - | 95 | 0
C[C@@H]1O[C@@H](O[C@H]2[C@H](O[C@H]3CC[C@@]4(C)C(CC[C@]5(C)C4C=C[C@]46OC[C@@]7(CCC(C)(C)C[C@H]74)[C@@H](O)C[C@]65C)[C@]3(C)CO)O[C@H](CO)[C@@H](O)[C@@H]2O[C@@H]2O[C@H](CO)[C@@H](O[C@@H]3O[C@@H](C)[C@H](O)[C@@H](O)[C@H]3O)[C@H](O)[C@H]2O)[C@H](O)[C@H](O)[C@H]1O (stereo partly drawn) | - | 0 | 3.4
C=CCNC(=O)[C@@H]1[C@H]2C(=O)O[C@H](c3ccccc3)[C@H](c3ccccc3)N2[C@H](c2ccccc2OCCO)[C@@]12C(=O)Nc1ccc(C#CCNC(N)=O)cc12 | - | 0 | 0
Cc1ccccc1NC(=O)N(Cc1cccs1)C(=O)CC#N | - | 0 | -
C[C@@H]1CN([C@H](C)CO)C(=O)Cc2cc(NS(=O)(=O)c3cn(C)cn3)ccc2O[C@H]1CN(C)C(=O)Nc1cccc2ccccc12 | - | 0 | 0
COc1ccc(CCNC(=O)Nc2ccc(Cl)cc2)cc1OC | - | 0 | -
CC(=O)Nc1nonc1-c1nc2ccccc2n1Cc1ccccc1Br | 0 | 0 | -
COc1ccc(S(=O)(=O)N(C)C[C@@H]2Oc3c(NC(=O)c4nc5ccccc5s4)cccc3C(=O)N([C@H](C)CO)C[C@@H]2C)cc1 | 0 | 0 | 0
C[C@H]1CN([C@@H](C)CO)C(=O)Cc2cc(NS(=O)(=O)c3ccc(F)cc3)ccc2O[C@@H]1CN(C)Cc1ccc(C(F)(F)F)cc1 | - | 146.3 | 0
COc1ccc(N=c2cc(-c3ccc(OC)cc3)oc3ccc(O)cc23)cc1 | - | 193 | -
CCOc1ccccc1NC(=O)CSc1nc2ccccc2c(=O)n1-c1cccc(C(F)(F)F)c1 | 0 | ? | -
C[C@@H]1CCCCO[C@@H](CN(C)CC2CC2)[C@@H](C)CN([C@H](C)CO)C(=O)c2cc(NS(=O)(=O)c3ccc(F)cc3)ccc2O1 | - | 0 | 0
CC(C(=O)O)(c1ccccc1)c1ccccc1 | - | 0 | -
C[C@@H]1CN([C@H](C)CO)C(=O)Cc2cc(NC(=O)Nc3ccc4c(c3)OCO4)ccc2O[C@@H]1CN(C)CC1CCCCC1 | 0 | 0 | 0
SMILES | PD-1 reverse act | ROS inducer | YB-1 expr inh
O=C(CCCn1ncn2c(cc3occc32)c1=O)N1CCCCC1 | - | 0 | -
Cn1c(SCC(=O)NCCO)nc2ccccc2c1=O | 0 | 0 | -
Cc1ccc(-c2cc(C(F)F)n3ncc(C(=O)NCCN4CCOCC4)c3n2)cc1 | 0 | 0 | -
COC(=O)CNC(c1ccccc1)c1cc(Br)ccc1NC(=O)c1ccccc1Cl (stereo not drawn) | - | 97.1 | -
COc1ccc(NC(=O)Nc2ccc3c(c2)C(=O)N([C@H](C)CO)C[C@H](C)[C@@H](CN(C)C(=O)C2CCCCC2)OCCCC[C@@H](C)O3)cc1 | 0 | 114.2 | 0
C[C@@H]1CN([C@H](C)CO)C(=O)c2cc(NS(C)(=O)=O)ccc2O[C@@H]1CN(C)S(=O)(=O)c1ccccc1 | 0 | 102 | 0
COc1ccc(CN(C)C[C@H]2OCCCC[C@@H](C)Oc3ccc(NS(=O)(=O)c4ccc(F)cc4)cc3C(=O)N([C@H](C)CO)C[C@@H]2C)cc1 | - | 0 | 0
S=C(c1nc2ccccc2[nH]1)N1CCOCC1 | 0 | 0 | 5.2
Cc1noc(C)c1NC(=O)N(C)C[C@H]1Oc2ccc(NS(=O)(=O)c3cccs3)cc2C(=O)N([C@H](C)CO)C[C@H]1C | 0 | 0 | 0
O=C(NC12CC3CC(CC(C3)C1)C2)C1CCCN1S(=O)(=O)c1ccccc1 (stereo not drawn) | - | 0 | -
COc1cc(O)cc2c1C(=O)OC(C)C2 (stereo not drawn) | 0 | 0 | 0
COc1ccc(CN(C)C[C@@H]2OCCCC[C@@H](C)Oc3ccc(NS(=O)(=O)c4ccc(C)cc4)cc3C(=O)N([C@H](C)CO)C[C@@H]2C)cc1 | 0 | 127.8 | 0
CC(C)(C)C1CC=C2[C@H](C1)[C@@H](c1ccsc1)C(C#N)=C(N)C2(C#N)C#N (stereo partly drawn) | 0 | 0 | 0
Cc1ccc(SC(=O)c2c(C)noc2-c2cc(C)on2)cc1 | - | 109 | -
Cc1nc(-c2ccccc2)sc1C(=O)C1C(=O)C(=O)N(CCCN2CCOCC2)C1c1ccco1 (stereo not drawn) | 0 | 0 | -
COc1ccc([Si](C)(C)[C@H]2[C@H](CCn3cc(CCO)nn3)O[C@@]3(C(=O)N(Cc4cccc(N5CCC5=O)c4)c4ccccc43)[C@@H]2C)cc1 | - | 109 | 0
COc1ccc(NC(=O)Nc2ccc3c(c2)C(=O)N([C@H](C)CO)C[C@H](C)[C@@H](CN(C)Cc2ccc(C(=O)O)cc2)OCCCC[C@@H](C)O3)cc1 | 0 | 0 | 0
COC(=O)c1ccc([C@H]2C(C#N)=C(N)C(C#N)(C#N)C3=CCC(C(C)(C)C)C[C@@H]32)cc1 (stereo partly drawn) | 0 | 226 | 0
COC(=O)C(CC#Cc1ccc2c(c1)[C@]1(C(=O)N2)[C@H](C(=O)NC[C@H](O)c2ccccc2)[C@H]2C(=O)O[C@H](c3ccccc3)[C@H](c3ccccc3)N2[C@@H]1c1ccc(OCCO)cc1)C(=O)OC | - | 0 | 0
C[C@@H]1CN([C@H](C)CO)C(=O)Cc2cc(NC(=O)Cn3cnnn3)ccc2O[C@@H]1CN(C)Cc1ccc(C(F)(F)F)cc1 | - | 86.8 | 0
COC(=O)c1ccccc1NC(=O)c1ccc(Cn2cc(Cl)cn2)cc1 | - | 0 | -
CC1(c2ccccc2)CC(C)(C)N(C(=O)c2ccco2)c2ccccc21 (stereo not drawn) | - | 0 | -
c1ccc2c3c([nH]c2c1)[C@H]1C2CCC([C@@H]4CCCN[C@H]24)N1CC3 (stereo partly drawn) | - | 0 | 0
C[C@H](CO)N1C[C@H](C)[C@@H](CN(C)C(=O)Nc2ccc3c(c2)OCO3)Oc2ccc(NC(=O)Nc3cccc4ccccc34)cc2C1=O | 0 | 0 | 0
